These results are taken from PubChem BioAssay (NCI).

SMILES strings stand for the structures. The panel holds about 83,000 compounds, 20% with a hit somewhere; the sample as a whole holds those more often.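 Negative percent growth values reflect cell death: -40 means 40% of the cells present at the start died, and -100 means all died.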 Unmarked numbers belong to inactive results. Calls of active or inactive are those of the source. The calls were made as follows: active = growth percent below 10; inactive = the rest.

Some test systems named below: NCI-H23 lung; NCI-H226 lung; NCI-H322M lung; HOP-62 NSCLC; NCI-H460 lung; HOP-92 NSCLC; NCI-H522 lung; A549/ATCC NSCLC; 786-0 renal; COLO 205 colon; DU-145 prostate; K-562 leukemia; MALME-3M melanoma; MDA-MB-231 breast; RXF 393 renal; SF-268 CNS; SF-295 CNS; SF-539 CNS; UACC-257 melanoma; M14 melanoma.
What all share (assay): NCI-60 one-dose screen, 48 h (100 = growth as untreated, 0 = no growth, -100 = all killed)
Holding throughout (conditions): 10 µM unless noted

`O=S(=O)(Nc1cc(F)cc(F)c1)c1ccc(-c2cnc(C3CC3)o2)cc1`: the growth in the test on NCI-H23 lung was 63.7%; in the test with NCI-H226 lung, 48.2%; with NCI-H322M lung it was 63.2%; in the test on HOP-62 NSCLC it was 40.9%; in the test with NCI-H460 lung, 25.3%; with HOP-92 NSCLC, 42.5%. The growth was 7.85% (active) in the test on NCI-H522 lung; 46.7% in the test on A549/ATCC NSCLC; 35.5% with 786-0 renal; 40.1% with COLO 205 colon; 70.4% with DU-145 prostate; 9.67% (active) in the test with K-562 leukemia. The growth in the test on MALME-3M melanoma was 50.1%; with MDA-MB-231 breast it was 58.2%; in the test with RXF 393 renal, 46.6%; with SF-268 CNS, 56.7%; in the test on SF-295 CNS, 20.9%; in the test on SF-539 CNS it was 29.2%. Moreover, the growth in the test on UACC-257 melanoma is 62.7%.
Turning to `C=C1C(=O)O[C@H]2[C@H]1CC/C(COC(=O)NCc1ccc(Cn3c(=O)sn(-c4ccccc4)c3=O)cc1)=C\CC[C@@]1(C)O[C@@H]21`, the growth in the test on NCI-H23 lung was 91.7%; with NCI-H226 lung, 55.1%; in the test on NCI-H322M lung, 92.7%; in the test on HOP-62 NSCLC, 126%; in the test on NCI-H460 lung it was 81.3%; with HOP-92 NSCLC, 10.3%. Moreover, the growth in the test on NCI-H522 lung was -70.6% (active); in the test with A549/ATCC NSCLC it was 114%; with 786-0 renal it was 39.7%; in the test on COLO 205 colon it was 3.5% (active); in the test on DU-145 prostate it was 23.3%; with K-562 leukemia, 1.19% (active). Besides, the growth in the test on MALME-3M melanoma is -9.16% (active); in the test with MDA-MB-231 breast it was 47.2%; in the test on RXF 393 renal, 6.99% (active); in the test with SF-268 CNS, 46.6%; in the test on SF-295 CNS, 108%; with SF-539 CNS, 29%. In addition, in the test with UACC-257 melanoma, the growth was 68.3%.
As for `Clc1ccc(-c2cc(-c3ccccc3)nc(N3CCN(CCCNc4ccnc5cc(Cl)ccc45)CC3)n2)cc1`, the growth in the test on NCI-H23 lung is 69%; with NCI-H226 lung it was 45.9%; with NCI-H322M lung it was 28.2%; in the test on HOP-62 NSCLC, 82.1%; with NCI-H460 lung it was -12.8% (active); in the test on HOP-92 NSCLC it was 26.6%. Further, the growth was 9.55% (active) in the test with NCI-H522 lung; 43.6% in the test on A549/ATCC NSCLC; -73.2% (active) in the test on 786-0 renal; -54.2% (active) with COLO 205 colon; 19.2% in the test on DU-145 prostate; -14.7% (active) in the test with K-562 leukemia. Also, the growth was -32.8% (active) with MALME-3M melanoma; -51.7% (active) with MDA-MB-231 breast; -60.5% (active) in the test with RXF 393 renal; 13.5% in the test on SF-268 CNS; 39.6% with SF-295 CNS; -65.7% (active) in the test on SF-539 CNS. The growth with UACC-257 melanoma is 39.2%.
With `C=CC(=O)Nc1cccc(Oc2nccc(Nc3nnc(-c4ccc(Br)cc4)s3)n2)c1`, the growth is 90.8% with NCI-H23 lung; 105% in the test with NCI-H226 lung; 110% with NCI-H322M lung; 91% in the test on HOP-62 NSCLC; 101% in the test on NCI-H460 lung; 92% with HOP-92 NSCLC. Besides, the growth in the test on NCI-H522 lung is 84.4%; in the test with A549/ATCC NSCLC, 100%; in the test with 786-0 renal it was 101%; in the test on COLO 205 colon it was 108%; with DU-145 prostate it was 103%; in the test with K-562 leukemia it was 92.6%. Besides, the growth in the test on MALME-3M melanoma is 112%; in the test with MDA-MB-231 breast, 88.2%; with RXF 393 renal, 101%; in the test with SF-268 CNS, 93.6%; in the test on SF-295 CNS, 96%; in the test on SF-539 CNS, 99.7%. In addition, the growth in the test with UACC-257 melanoma was 105%.
With `COc1ccc(C(=O)C/C(=C\c2ccc(O)c(OC)c2)C(=O)NN)cc1`, the growth in the test with NCI-H23 lung is 68.9%; in the test with NCI-H226 lung it was 91.7%; with NCI-H322M lung, 82%; in the test on HOP-62 NSCLC, 67.4%; in the test on NCI-H460 lung, 43.6%; with HOP-92 NSCLC it was 69.5%. The growth was 52.1% with NCI-H522 lung; 80% with A549/ATCC NSCLC; 112% in the test with 786-0 renal; 106% in the test on COLO 205 colon; 101% in the test with DU-145 prostate; 47.2% in the test on K-562 leukemia. The growth in the test on MALME-3M melanoma was 93.4%; with MDA-MB-231 breast, 65.4%; with RXF 393 renal it was 107%; with SF-268 CNS, 92.4%; in the test with SF-295 CNS, 102%; in the test on SF-539 CNS, 80.8%. Moreover, the growth in the test with UACC-257 melanoma is 81.5%.
On to `ClCCn1cnc2c(SCc3ccccc3)ncnc21`, for which the growth was 72.4% with NCI-H23 lung; 65.4% in the test with NCI-H226 lung; 75.3% in the test with NCI-H322M lung; 66.6% with HOP-62 NSCLC; 12.2% with NCI-H460 lung; 63.7% in the test with HOP-92 NSCLC. Besides, the growth in the test on NCI-H522 lung is 65.8%; in the test on A549/ATCC NSCLC, 40%; in the test on 786-0 renal, 64.8%; in the test on COLO 205 colon, 52.4%; in the test with DU-145 prostate, 63.3%; in the test with K-562 leukemia, 40.8%. In addition, the growth was 57.6% with MALME-3M melanoma; 75.6% in the test with MDA-MB-231 breast; 87.8% in the test with RXF 393 renal; 67.1% in the test on SF-268 CNS; 37.6% with SF-295 CNS; 37.3% with SF-539 CNS. Moreover, the growth with UACC-257 melanoma was 62.4%.
Turning to `N#C/C(=C\c1ccc(-c2cccc(Cl)c2)o1)C(=O)Nc1ncc(Cc2ccc(Cl)cc2)s1`, the growth is 59.6% in the test on NCI-H23 lung; 74% in the test with NCI-H226 lung; 33.6% with NCI-H322M lung; 15.9% in the test with HOP-62 NSCLC; 25% in the test on NCI-H460 lung; 79.8% with HOP-92 NSCLC. Moreover, the growth with NCI-H522 lung is 83.4%; in the test on A549/ATCC NSCLC, 31.6%; in the test on 786-0 renal it was 37.3%; in the test with COLO 205 colon, 83.7%; in the test on DU-145 prostate, 55.9%; in the test with K-562 leukemia, 80.6%. For the same molecule, the growth is 42.7% with MALME-3M melanoma; 34.1% with MDA-MB-231 breast; 86.7% with RXF 393 renal; 72% with SF-268 CNS; 45.3% with SF-295 CNS; 56.6% in the test with SF-539 CNS. For the same molecule, the growth in the test with UACC-257 melanoma was 23.9%; in the test with M14 melanoma it was 62.5%.
On to `CC[C@@H](C(=O)[C@@H](C)[C@@H](O)[C@H](C)[C@@H]1O[C@@H]([C@@H](CC)C(=O)ONC(=O)c2ccccc2O)CC[C@@H]1C)C1O[C@]2(C=CC(=O)[C@]3(CC[C@@](C)([C@H]4CC[C@](O)(CC)[C@H](C)O4)O3)O2)[C@H](C)C[C@@H]1C` (stereo partly drawn), for which the growth with NCI-H23 lung is 23.1%; in the test on NCI-H226 lung, 52.7%; with NCI-H322M lung, 70%; in the test with HOP-62 NSCLC, 58.3%; in the test on NCI-H460 lung, 33.5%; with HOP-92 NSCLC it was 37.3%. The growth with NCI-H522 lung was 23.9%; with A549/ATCC NSCLC, 23.8%; in the test with 786-0 renal, 61.7%; in the test on COLO 205 colon it was 11.6%; in the test with DU-145 prostate it was 40.3%; in the test with K-562 leukemia, 28.6%. Further, the growth is 4.34% (active) in the test with MALME-3M melanoma; 50.9% in the test with MDA-MB-231 breast; 35.2% with RXF 393 renal; 54.2% in the test with SF-268 CNS; 44.7% in the test on SF-295 CNS; 27.5% with SF-539 CNS. In addition, the growth in the test on UACC-257 melanoma is 38.3%.
